Rows were chosen to be rich in hits. Some 18% of all compounds tested hit in one or more screens of this group.
TDP1 cell CPT: qHTS for Inhibitors of human tyrosyl-DNA phosphodiesterase 1 (TDP1): qHTS in cells in presence of CPT; chicken DT40 Tdp1-/-;hTDP1 cells + 20 nM CPT, ATP luminescence, 48 h; Potency, µM (titrated, usually from 46.2 µM), for inactives: at the top dose activity change, negative = growth inhibition, hits mostly inhibitors; 420,000 tested, 12% active; note: nearly all actives have a fitted effect of over 55% in size
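Cell growth measured by CellTiter-Glo luminescence after a minimum 48 h, 37 C compound exposure with 20 nM CPT in Tdp1-knockout DT40 cells stably expressing hTDP1, seeded 400/well; qHTS titration format.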
PLK1 PBD block: qHTS for Inhibitors of PLK1-PDB (polo-like kinase 1 - polo-box domain): Primary Screen. Serine/threonine-protein kinase PLK1 (Homo sapiens), P53350. Plk1 PBD binding of FITC phosphopeptide, fluorescence polarization. Potency, µM, without a hit: max response, negative = inhibition, most hits filed as inhibitors. 360,000 tested, 2.8% active. AID 720504, 2013; note: series mostly up to about 57 µM; nearly all actives have a fitted effect of over 65% in size
VDR inh: Inhibitors of the vitamin D receptor (VDR): qHTS; Vitamin D3 receptor (Homo sapiens), P11473; VDR-SRC2-3 peptide fluorescence polarization, 2 h; Potency, µM, for inactives: max response, negative = inhibition, hits mostly inhibitors; 400,000 tested, 0.93% active; AID 504847, 2011
Target sequence (P11473 whole entry, looked up): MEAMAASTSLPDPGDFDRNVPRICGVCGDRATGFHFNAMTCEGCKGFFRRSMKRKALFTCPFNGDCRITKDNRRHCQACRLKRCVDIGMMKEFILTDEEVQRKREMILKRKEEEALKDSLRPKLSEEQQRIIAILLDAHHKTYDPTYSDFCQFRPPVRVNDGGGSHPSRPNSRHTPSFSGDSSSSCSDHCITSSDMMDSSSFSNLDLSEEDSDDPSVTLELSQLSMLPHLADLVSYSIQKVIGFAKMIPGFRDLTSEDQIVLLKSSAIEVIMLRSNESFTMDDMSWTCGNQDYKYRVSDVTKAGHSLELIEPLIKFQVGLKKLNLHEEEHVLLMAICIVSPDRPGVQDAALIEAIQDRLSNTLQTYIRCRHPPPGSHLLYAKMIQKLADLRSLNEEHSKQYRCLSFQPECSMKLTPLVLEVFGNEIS
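FP read-out; VDR + SRC2-3 coactivator peptide; 23 nl compound by pintool; 2 h RT incubation; reagents held at 4 deg C, protected from light.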
TDP1 block: qHTS Assay for Inhibitors of Tyrosyl-DNA Phosphodiesterase (TDP1). Tyrosyl-DNA phosphodiesterase 1 (Homo sapiens), Q9NUW8. recombinant TDP1, AlphaScreen DNA substrate cleavage. Potency, µM (doses to about 130 µM), without a hit: at the highest dose activity change, negative = inhibition, usual class: inhibitors. 350,000 tested, 0.28% active. AID 485290, 2010; note: nearly all actives have a fitted effect of over 40% in size
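Compounds were preincubated with Tdp1 (1 nM final) for 15 min at room temperature before substrate (15 nM final) started a 5 min reaction; beads (10 ug/ml final) were then added for 10 min before AlphaScreen detection.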
KAT2A inh: qHTS Assay for Inhibitors of GCN5L2; AID 504327, 2011; GCN5L2 HAT assay, ThioGlo1 CoA-SH fluorescence; Potency, µM (highest dose often 58.9 µM), inactives show at the highest dose activity change, negative = inhibition, most hits filed as inhibitors; Histone acetyltransferase KAT2A (Homo sapiens), Q92830; 390,000 tested, 0.21% active
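Titration-based screen in which CoA formation is detected via maleimide probe ThioGlo1 (50uM) turning fluorescent on thiol reaction; substrates H3(1-25) 75uM and acetyl-CoA 70uM, GCN5L2 20nM, 20 min incubation at room temperature.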
DT40 TDP1 no CPT: qHTS for Inhibitors of human tyrosyl-DNA phosphodiesterase 1 (TDP1): qHTS in cells in absence of CPT; DT40 Tdp1-/- hTDP1 cells, no CPT, ATP luminescence, 48 h; Potency, µM (series often up to 46.2 µM), inactives show at the top dose activity change, negative = growth inhibition, usual class: inhibitors; 420,000 tested, 15% active; note: nearly all actives have a fitted effect of over 55% in size
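Seeded 400 DT40-hTDP1 cells/well (vehicle DMSO, no 20 nM CPT); pinned compounds; ≥48 hr at 37 °C; CellTiter-Glo luminescence as viability measure.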
* hit, by the source's call; ? = inconclusive; · = no result shown; [ ] = another dose, or the depositor's remark. Calls come from the whole dose curve; as a rule, active = well fitted curve in the direction sought with a large enough effect; inconclusive = small, poorly fitted or top-dose-only effect, or another doubt; inactive = no such curve, though single readings can be large; an effect the other way counts as inactive or inconclusive. % is set by controls: 0 for no effect and ±100 for the full control effect; potency is the fitted concentration of half-maximal effect.

SMILES	TDP1 cell CPT	PLK1 PBD block	VDR inh	TDP1 block	KAT2A inh	DT40 TDP1 no CPT
O=C(NCC1(c2ccccc2)CCCC1)c1ccccc1Br	16µM*	0%	0%	3%	-10%	?
CCOC(=O)c1nc2cc3n(c(C)c-2c1C)C(C)C(C)=C3C (stereo unspecified)	?	-4%	-8%	2%	-7%	13µM*
Cc1ccc(-c2cnc(C3CC3)o2)cc1S(=O)(=O)Nc1cccc(C#N)c1	5.8µM*	·	4%	1%	-3%	5.8µM*
COc1ccccc1NC(=O)C(=O)c1cn(CC(=O)N2CCOCC2)c2ccccc12	?	-10%	6%	4%	-12%	21µM*
O=C1NC[C@@H](Cc2ccc(O)cc2)N(CCc2cccc3ccccc23)C1=O	-2%	-6%	3%	?	-2%	-13%
O=C(O)c1cc(-c2ccccc2)c(N2CCOCC2)s1	-6%	-20%	-2%	-2%	-3%	2%
C[n+]1ccnc2cc(Cl)ccc21	0.63µM*	·	·	·	·	0.71µM*
OC[C@H]1O[C@@H](c2nc(-c3ccccc3Br)no2)[C@H](O)[C@@H](O)[C@H]1O	-10%	-3%	·	·	·	2%
CC1(C(=O)Nc2cccc3cccnc23)CCN1Cc1ccccc1OC(F)F (stereo unspecified)	?	-1%	·	·	·	15µM*
CCOC(=O)Cc1csc(NC(=O)Cn2cnc3c2c(=O)n(C)c(=O)n3C)n1	16µM*	12µM*	?	-8%	?	-80%
COc1ccc(NC(=O)CCc2nc(-c3ccc(C)cc3)no2)c(OC)c1	?	0%	1%	-6%	1%	18µM*
Cc1ccc(-n2nc3c(c2NC(=O)c2ccco2)CS(=O)C3)cc1 (stereo unspecified)	?	-10%	?	6%	-3%	-37%
Cc1ccc(C(O)c2ncc(-c3ccc(Cl)cc3)[nH]2)cc1 (stereo unspecified)	?	-2%	·	·	·	?
COc1ccc(C(=O)CSc2nc3[nH]ncc3c(=O)[nH]2)cc1	-5%	-7%	2%	-2%	-2%	-4%
Cc1c(Cc2ccc3c(c2)OCO3)sc(NC(=O)C2CC2)c1C(N)=O	10µM*	3.8µM*	50µM*	·	-8%	10µM*
CC(=O)Nc1nc(C)c(-c2csc(Nc3cccc(C(C)=O)c3)n2)s1	3.3µM*	-5%	-13%	·	12%	5.2µM*
Fc1ccc2[nH]c3c(NCc4ccccc4)ncnc3c2c1	5.2µM*	-8%	-1%	·	0%	5.2µM*
CCc1cc2c(=O)c(-c3ccc4c(c3)OCCO4)c(C)oc2cc1OS(C)(=O)=O	?	-10%	-21%	1%	-4%	26µM*
CN1CCN(C(c2ccc(F)cc2)c2sc3nc(-c4ccco4)nn3c2O)CC1 (stereo unspecified)	-16%	·	4%	-3%	-5%	-7%
COc1ccc(S(=O)(=O)N2CCc3ccccc32)cc1C(=O)Nc1cccnc1	6%	-1%	0%	1%	-4%	-14%
CCCC(=O)N1c2ccccc2-c2nnc(SC)nc2OC1c1sccc1C (stereo unspecified)	?	·	19%	·	-6%	?
COc1cc(-c2noc(C)c2C(=O)NCCO)cc(OC)c1OC	1%	2%	15%	·	1%	-6%
Cc1ccccc1NC(=O)/C(=C/c1ccco1)c1ccccc1	23µM*	-19%	-7%	2%	-1%	12µM*
CCc1ccc(OC(C)C(=O)N2CCC(c3nc4ccccc4s3)CC2)cc1 (stereo unspecified)	18µM*	·	-1%	-3%	-8%	16µM*
Cn1c(-c2c(N)n(CCc3ccccc3)c3nc4ccccc4nc23)nc2ccccc21	26µM*	-5%	0%	9%	-29%	21µM*
SMILES	TDP1 cell CPT	PLK1 PBD block	VDR inh	TDP1 block	KAT2A inh	DT40 TDP1 no CPT
CCCCC[C@@H]1C=C(C(=O)O)[C@H](c2ccc(OC)c(OC)c2)N1S(=O)(=O)c1ccc(C)cc1	6%	-13%	-9%	0%	2%	8%
COCCCN(C(=O)c1ccccc1F)c1nc(-c2ccc(OC)cc2)cs1	?	-11%	-7%	1%	-1%	?
O=C(CN1C(=O)C2(SCC(=O)N2c2cccc(Cl)c2)c2ccccc21)NC1CCCCC1 (stereo unspecified)	16µM*	·	7%	4%	-1%	18µM*
Fc1ccc2c(c1)C(c1ccc(N3CCOCC3)cc1)=NNC(c1cccs1)=N2	?	-2%	0%	8%	-8%	23µM*
COc1ccc(O)c(CN2CCCN(c3nc(C)c4cc(C)c(C)cc4n3)CC2)c1	-1%[9.04 µM]	·	·	·	·	-14%
CCCCCC1CCC(c2ccc(/C(N)=N/O)cc2)CC1 (stereo unspecified)	15µM*	-4%	-7%	·	-12%	8.2µM*
Cc1ccc(Nc2nc(N)nc(N)c2N=O)cc1Cl	10µM*	·	·	·	·	13µM*
CC1=C(C(=O)Nc2ccc(C)cc2C)C(c2cccs2)n2nc(SCc3cccc(C)c3)nc2N1 (stereo unspecified)	21µM*	·	5%	-5%	-3%	18µM*
COc1ccc2c(c1)c(N1CCCC1=O)c(C(=O)Nc1cc(C)c(Cl)cc1OC)n2C	·	·	5%	0%	-3%	·
CN(CC(=O)Nc1ccccc1Br)C(=O)CNC(=O)Cc1cccc2ccccc12	-19%	-8%	1%	4%	0%	?
CCC(=O)N1CCN(c2cc3c(cc2F)c(=O)c(C(=O)O)cn3CC)CC1	-14%	1%	6%	·	·	-12%

Screens: PubChem, National Center for Advancing Translational Sciences (NCATS)
